Source: PubChem
An excerpt weighted towards active compounds, which were near 3.4% of everything screened.
Calpain2 inh: inhibitors of pig calpain II, primary screen, biochemical, fluorogenic peptide substrate, 1536-well. purified calpain II, 30 min. hit rate 0.37% among 220,000. inhibition, % at 16 µM. AID 1236, 2008;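 active = inhibition above about 50%, limit read from the data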
Mcl-1 Bim block: inhibitors of Bim peptide binding to Mcl-1, primary screen, biochemical, bead-based flow cytometry, multiplex; Bim peptide-Mcl-1 binding; hit rate 0.1% among 190,000; Induced myeloid leukemia cell differentiation protein Mcl-1 (Homo sapiens), Q07820; inhibition, % at 10 µM; in the data active = inhibition above about 40%;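 note: 0% = no compound tracer wells and 100% = peptide blocker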
Mcl1 Noxa PPI: Mcl-1/Noxa binding inhibitors, primary screen, biochemical, TR-FRET, 1536-well | Induced myeloid leukemia cell differentiation protein Mcl-1 (Homo sapiens), Q07820 | TR-FRET Mcl-1/Noxa peptide binding, 2 h | inhibition, % at 21.7 µM | hit rate 1.5% among 220,000 | AID 1022, 2008;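 active = compounds that cut the protein-peptide binding signal by more than 50% relative to plate controls in a single-dose test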;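 note: His-tagged Mcl-1 with rhodamine Noxa BH3 peptide and terbium anti-His antibody; 0% = Mcl-1 plus Noxa peptide wells and 100% = peptide-only wells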
p47phox inh: p47phox/p22phox peptide binding inhibitors, primary screen, biochemical, uHTS, NADPH oxidase regulatory subunit; fluorescence polarization, 2 h; inhibition, % at 24.7 µM; hit rate 0.53% among 220,000;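 active = inhibition above about 30%, limit read from the data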;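 note: 0% = p47phox with labelled peptide and 100% = labelled peptide alone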
Target sequence (P14598 whole entry, looked up): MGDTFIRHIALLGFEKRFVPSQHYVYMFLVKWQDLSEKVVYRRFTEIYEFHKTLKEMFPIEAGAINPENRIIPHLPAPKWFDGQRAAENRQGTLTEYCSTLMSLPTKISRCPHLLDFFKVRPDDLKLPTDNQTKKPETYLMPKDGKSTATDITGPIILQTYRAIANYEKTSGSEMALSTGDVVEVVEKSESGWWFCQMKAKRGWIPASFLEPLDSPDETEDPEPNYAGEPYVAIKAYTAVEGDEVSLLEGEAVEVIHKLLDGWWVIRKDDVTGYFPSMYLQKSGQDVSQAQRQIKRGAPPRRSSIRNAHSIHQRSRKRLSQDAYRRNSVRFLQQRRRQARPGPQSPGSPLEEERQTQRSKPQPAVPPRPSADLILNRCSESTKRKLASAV
14-3-3 Bad PPI: inhibitors of 14-3-3 zeta/Bad binding, primary screen, biochemical, TR-FRET, bovine 14-3-3 zeta. 14-3-3 protein zeta/delta (Bos taurus), P63103. TR-FRET 14-3-3zeta/Dy647-pBad peptide displacement, 1 h. inhibition, % at 21.7 µM. hit rate 0.71% among 220,000;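 active = inhibition above about 70%, limit read from the data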;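 note: 0% = full 14-3-3 plus peptide FRET controls and 100% = background without 14-3-3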
Target sequence (P63103 whole entry, looked up): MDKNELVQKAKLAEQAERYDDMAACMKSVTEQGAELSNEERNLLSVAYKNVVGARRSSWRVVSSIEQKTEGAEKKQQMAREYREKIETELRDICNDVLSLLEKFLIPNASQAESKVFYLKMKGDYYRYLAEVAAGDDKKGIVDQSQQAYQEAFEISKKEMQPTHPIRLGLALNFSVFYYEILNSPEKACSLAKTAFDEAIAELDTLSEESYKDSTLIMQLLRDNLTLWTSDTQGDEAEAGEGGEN
Mcl1 Bid PPI: Mcl-1/Bid binding inhibitors, primary screen, biochemical, TR-FRET, 1536-well | Induced myeloid leukemia cell differentiation protein Mcl-1 (Homo sapiens), Q07820 | TR-FRET Mcl-1/Bid-Dy647 peptide binding | inhibition, % at 21.7 µM | hit rate 0.97% among 220,000 | AID 1021, 2008;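 active = compounds that cut the binding signal by more than half at the single screening dose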;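 note: His-tagged Mcl-1 with europium anti-His antibody binding Bid BH3 peptide; 0% = Mcl-1 plus peptide wells and 100% = peptide-only wells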
* = called active by the depositor; i = inactive; · = no result shown; [ ] = dose if it differs, or a comment.

SMILES | Calpain2 inh | Mcl-1 Bim block | Mcl1 Noxa PPI | p47phox inh | 14-3-3 Bad PPI | Mcl1 Bid PPI
CN(C)c1ccc(C(c2nnnn2CCOC(=O)Nc2ccc(Cl)cc2)N2CCOCC2)cc1 (stereo unspecified) | -11 | 0 | 29 | -15 | 8 | -57
CCC1=NN2C(=N)/C(=C\c3cccn3-c3ccc(Cl)cc3)C(=O)N=C2S1 | -29 | 0 | 20 | -2 | -2 | -25
Cc1ccc(CNc2ccc(O)cc2)cc1 | -54 | 1 | 52* | 13 | 7 | -18
CCOC(=O)C1CCN(C(c2ccccn2)c2c(C)[nH]c3ccccc23)CC1 (stereo unspecified) | -18 | 2 | 59* | 18 | -8 | 4
Cc1cc(=O)oc2c(CN3CCCCC3)c(O)c(Cl)cc12 | i | 0 | 0 | -4 | 73*[fluorescence artefact?] | 8
O=C(Nc1ccc(NC(=O)c2ccccn2)cc1)C(=O)Nc1ccc2c(c1)OCCO2 | -1 | 0 | 54* | -47 | 43 | 34
Cc1ccc(C2=NN=C(NC(=O)CSc3nnc4c5ccccc5n(C)c4n3)SC2)cc1 | -95 | -1 | 63* | 14 | 4 | -3
Cc1cc(C)c(S(=O)(=O)ON2C(=O)c3ccccc3C2=O)cc1C | 13 | 2 | 72* | -7 | 3 | -17
CC(C)CNC(=S)N1CCN(C)CC1 | 14 | -2 | -1 | -8 | 81* | 37
Cc1ccc(C)c(NC(=O)CCCCCCCCCCC2COCCO2)c1 (stereo unspecified) | -4 | -3 | -34 | 6 | 0 | 25
COc1ccc(C(c2c(O)ccc3ccccc23)N2CCOCC2)c(OC)c1 (stereo unspecified) | -54 | -5 | 79* | -8 | -7 | 49
CC(C)Cc1nnc(NC(=O)Cc2cccs2)s1 | -28 | 2 | 56* | -67 | 40 | -54
COc1cc2c(cc1OC)CN(C1CC(=O)N(c3c(C)cccc3C)C1=O)CC2 (stereo unspecified) | -55 | 3 | 1 | -10 | 0 | -9
CN(/N=C\c1ccc(O)c(O)c1)c1nc(-c2ccccc2)cc(-c2ccccc2)n1 | -67 | 0 | 72* | -14 | -5 | 22
O=C(O)c1ccc(-c2cccc([N+](=O)[O-])c2)o1 | 7 | · | 17 | 12 | 9 | -27
Cc1ccccc1NC(=O)c1ccc(NC(=O)C2CC(=O)OC23CCCCC3)cc1 (stereo unspecified) | 18 | 4 | -2 | -2 | 1 | -21
CCCCCc1nnc(NC(=O)Cc2cccs2)s1 | -56 | 0 | 67* | -37 | -11 | 7
COC(=O)Cc1ccc(NC(=S)NNC(=O)C2CC2)cc1 | -8 | · | 10 | -2 | -12 | -41
COc1ccc2cc(C(=O)NCc3ccco3)c(=Nc3ccc(C(=O)O)cc3)oc2c1 | -24 | 0 | 1 | -7 | 12 | -18
C#CCOCCOCCOCCNc1nc(N2CCN(C(=O)[C@H](CCCCN)n3cc(C(N)[C@H](C)CC)nn3)CC2)nc(N2CCN(C(=O)[C@H](CCC(=O)O)n3cc(C(N)[C@H](C)CC)nn3)CC2)n1 (stereo partly specified) | -23 | 2 | 32 | -3 | 44 | 75*
O=C(NC(=O)c1ccc(Cl)cc1)Nc1ccc(-c2cnco2)cc1 | -3 | · | -139 | 12 | 78* | 6
CCCS(=O)(=O)N1CCN(Cc2ccccc2OCC)CC1 | -3 | 0 | 3 | -4 | 29 | 41
CS(=O)(=O)N(CC(=O)NCCC1=CCCCC1)C1CCCCC1 | -4 | 0 | 5 | 0 | -5 | 0
CCOc1ccc(NC(=O)CN(C)CC(=O)Nc2ccccc2SC)cc1OCC | 13 | -8 | -15 | 3 | 16 | -24
Cc1ccc([N+](=O)[O-])cc1-c1ccc(/C=N/NC(=O)c2cc3c(ccc4ccccc43)o2)o1 | -249 | 0 | 6 | -38 | 85*[fluorescence artefact?] | -13
SMILES | Calpain2 inh | Mcl-1 Bim block | Mcl1 Noxa PPI | p47phox inh | 14-3-3 Bad PPI | Mcl1 Bid PPI
Cn1cccc1/C=C1\SC(=S)N(CC(=O)O)C1=O | 8 | 0 | 13 | -3 | -1 | -54
Cc1ccc(OCC(=O)N/N=C/c2cccn2C)cc1 | -2 | 0 | 11 | 1 | 70* | -27
CCC1CCCCN1S(=O)(=O)c1ccc(S(=O)(=O)N(Cc2ccccn2)CC2CCCO2)cc1 (stereo unspecified) | 12 | 1 | 90* | -6 | -6 | -15
O=C(CSc1nc2cc([N+](=O)[O-])ccc2n1-c1ccccc1)NCc1ccc2c(c1)OCO2 | -4 | 4 | 58* | -2 | -2 | 3
Cc1noc(/C=C/c2cccs2)c1S(=O)(=O)N1CCC(C(=O)NCCCN2CCCC(C)C2)CC1 (stereo unspecified) | -14 | -3 | 3 | -16 | -6 | -27
CCCCCCCCCCCCCCCC(O)C(N)CO (stereo unspecified) | 7 | 0 | 26 | 84* | 12 | 66*
Cc1cc(C(=O)OCC(=O)NCc2ccc(Cl)cc2)c(C)o1 | 1 | 0 | -23 | -5 | -5 | -27
CC(C)CC(=O)NC(=S)N(Cc1ccccc1)Cc1ccccc1 | 28 | 0 | 56* | 1 | -6 | -31
COC(=O)N/N=C\c1cccc(OC(=O)c2cccs2)c1 | -7 | 0 | 13 | 1 | -14 | -12
CS(=O)(=O)NNC(=O)c1sccc1OCc1ncc(C(F)(F)F)cc1Cl | -23 | · | 14 | 0 | 3 | -31
CCOc1cc(N2CCOCC2)c(OCC)cc1NC(=O)COC(=O)c1cccc2ccccc12 | 5 | -4 | 18 | 2 | -8 | -8
Cc1cccc(-n2cc(-c3ccc([N+](=O)[O-])cc3)[nH]c2=S)c1 | 16 | -6 | 52* | -13 | 15 | 34
CCC1(C(=O)OC)CCc2c(cc(OC)c3ccccc23)C1=O (stereo unspecified) | -334 | · | 88* | -6 | 3 | -1
O=C(/C=C/c1cc[n+](CC(=O)c2ccc3cccc4c3c2CC4)cc1)c1ccc2cccc3c2c1CC3 | -96 | · | 55* | 29 | 94* | 99*
COc1cccc(OC)c1OCCCCn1cnc2ccccc2c1=O | -5 | -3 | 3 | -4 | 43 | 51*
COc1cccc(/C=N/NC(=O)c2ccc(COc3ccc(Cl)cc3Cl)o2)c1 | -137 | 0 | 11 | -8 | 12 | 5
CC(NC(=S)Nc1c(Br)cccc1OC(F)F)C(C)(C)C (stereo unspecified) | 4 | -2 | -12 | -8 | -4 | -63
Cc1noc(NS(=O)(=O)c2ccc(NC(=O)c3ccc(N4C(=O)c5ccccc5C4=O)cc3)cc2)c1C | 83* | 0 | 0 | -21 | -5 | -27
NS(=O)(=O)c1cnccc1Nc1ccc(Cl)c(Cl)c1 | -6 | -8 | -10 | -5 | 8 | -53
CC(=O)c1csc(-c2ccccc2)n1 | 5 | 0 | 13 | -8 | -6 | -18
Cc1ccccc1-n1c(=O)c2ccccc2n2cnnc12 | 13 | -2 | 15 | 7 | 1 | -5
O=c1[nH]c(=O)n(CCc2ccc(F)cc2)c(O)c1C=NCc1ccc2c(c1)OCO2 | 9 | -7 | -21 | -12 | 56 | 53*
O=C(/C=C/c1ccc2c(c1)OCO2)Nc1ccc(Cl)cn1 | -52 | -2 | 17 | 10 | 27 | 63*
